# An excerpt weighted towards active compounds, which were near 6.8% of everything screened.
# C diff HTS: inhibitors of Clostridium difficile growth; Clostridium difficile clinical isolate growth, OD600, 24 h; stronger effect = lower value; 86,000 compounds, 0.25% hits; growth activity, negative = inhibition, % at 16 µg/mL (by protocol);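 active = mean growth activity at or below -80% and every replicate also at or below -80%; inconclusive = mean at or below -80% but some replicate above -80%; inactive = mean growth activity above -80%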
# Tcruzi prolif: blocks T. cruzi growth in NIH3T3 culture; T. cruzi beta-gal in NIH3T3, GalScreen luminescence, 90 h; inhibition, % at 8.34 µM; 77,000 compounds, 5.9% hits;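 active = mean inhibition above about 93%, with at least 55% of replicates each passing it, limit read from the data, passing the limit was not always enough; inconclusive = only one of those two conditions holds; inactive = neither condition holds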
# Pf Dd2 growth: blocks growth of Plasmodium falciparum Dd2 parasites | P. falciparum Dd2 growth, SYBR Green, 72 h; stronger effect = lower value | activity change, % at 10 µM | 94,000 compounds, 2.3% hits | AID 1159554; in the data active = activity change below about -80%; inconclusive = no clear call, values can overlap the other calls
# A number is an active result; – = inactive; ? = inconclusive; · = not tested or not shown; ! = a repeat was not active.
SMILES,C diff HTS,Tcruzi prolif,Pf Dd2 growth
C[C@@H]1CN([C@@H](C)CO)C(=O)Cc2cc(NS(=O)(=O)c3cccs3)ccc2O[C@H]1CN(C)C(=O)Nc1ccccc1,–,–,–
CCC(=O)N[C@H]1CC[C@@H](CCNC(=O)Nc2ccc(C(F)(F)F)cc2)O[C@H]1CO,·,–,–
OC[C@@H]1Nc2ccc(C#Cc3cccc(F)c3)cc2[C@@H]2NCC[C@H]12,-98,·,-91
C[C@@H]1CN([C@H](C)CO)S(=O)(=O)c2ccc(Br)cc2O[C@@H]1CN(C)Cc1ccccc1,–,–,–
OC[C@@H]1[C@H](c2ccc(C3=CCCCC3)cc2)[C@@H](CNC2CCCC2)N1CC1CC1,–,·,-92
C[C@@H]1CN([C@@H](C)CO)C(=O)c2cccc(NC(=O)Nc3cccc4ccccc34)c2O[C@H]1CN(C)C(=O)Nc1ccccc1,–,–,–
COc1ccc2c3c(n(C)c2c1)[C@@H](CO)N(C(=O)C1CC1)CC31CCN(C(=O)Nc2cccc(F)c2)CC1,–,·,-91
O=C(C[C@@H]1CC[C@H](NC(=O)C2CCOCC2)[C@@H](CO)O1)NCC1CC1,–,·,–
COc1ccc(C#Cc2ccc([C@@H]3[C@H](CO)N4CCCCN(Cc5ccncc5)C[C@@H]34)cc2)cc1,–,–,–
C[C@@H]1CN([C@H](C)CO)S(=O)(=O)c2ccc(C#Cc3cccc(F)c3)cc2O[C@H]1CN(C)C,–,–,–
Cc1ccc(S(=O)(=O)N(C)C[C@@H]2Oc3ccc(NS(=O)(=O)c4ccc(Cl)cc4)cc3CC(=O)N([C@@H](C)CO)C[C@@H]2C)cc1,–,–,-81
COCC(=O)Nc1ccc2c(c1)[C@H]1C[C@@H](CC(=O)N[C@H](C)c3ccccc3)O[C@@H](CO)[C@H]1O2,–,–,–
C[C@H](CO)N1C[C@H](C)[C@@H](CN(C)Cc2ccc(C(F)(F)F)cc2)OCCCC[C@H](C)Oc2ccc(NC(=O)Cc3ccccc3)cc2C1=O,·,–,-81
C[C@H]1CN([C@@H](C)CO)C(=O)c2cccc(NC(=O)CCCCCC(=O)Nc3ccccc3N)c2O[C@H]1CN(C)Cc1ccc(Cl)c(Cl)c1,–,·,-88
C[C@H](CO)N1C[C@H](C)[C@H](CN(C)Cc2ccc(C(F)(F)F)cc2)OCCCC[C@H](C)Oc2ccc(NC(=O)Nc3ccccc3)cc2C1=O,–,–,–
C[C@@H]1CN([C@@H](C)CO)C(=O)CCCn2cc(nn2)CO[C@H]1CN(C)Cc1ccc(C(F)(F)F)cc1,·,–,–
COc1ccccc1C#Cc1ccc2c(c1)[C@H]1NCC[C@H]1[C@@H](CO)N2,–,·,-87
O=C(Nc1ccc(F)cc1)N[C@@H]1CC[C@@H](CC(=O)N2CCOCC2)O[C@@H]1CO,·,–,–
CN1C(=O)c2cc(NC(=O)c3ccccc3Cl)ccc2OC[C@@H]2O[C@H](CC(=O)O)CC[C@H]21,–,–,–
Cc1ccc(S(=O)(=O)N(C)C[C@H]2OCCCC[C@@H](C)Oc3ccc(NC(=O)CCC(F)(F)F)cc3C(=O)N([C@H](C)CO)C[C@@H]2C)cc1,·,·,–
C[C@@H]1CN([C@H](C)CO)C(=O)CCCn2cc(nn2)CO[C@H]1CN(C)C(=O)Nc1ccccc1,–,–,–
COC(=O)N(C)C[C@@H]1OCc2ccccc2-c2ccccc2C(=O)N([C@H](C)CO)C[C@H]1C,·,–,–
C[C@@H]1CCCCO[C@@H](CN(C)CC2CCCCC2)[C@H](C)CN([C@@H](C)CO)C(=O)c2cc(NC(=O)c3ccccc3)ccc2O1,–,–,–
COc1ccc(CN2CC3(C2)CN(C(=O)CN(C)C)[C@H](CO)c2[nH]c4cc(OC)ccc4c23)cc1,–,·,-88.4
COc1ccc2c3c([nH]c2c1)[C@@H](CO)N(CC1CC1)CC31CN(C(=O)c2ccc(F)cc2)C1,–,·,–
SMILES,C diff HTS,Tcruzi prolif,Pf Dd2 growth
N#C[C@H]1[C@@H](c2ccc(C#Cc3ccccc3F)cc2)[C@@H](CO)N1C(=O)C1CCCC1,–,·,-89
C[C@H]1CN([C@@H](C)CO)C(=O)c2c(c3ccccc3n2C)-c2ccccc2CO[C@H]1CN(C)Cc1ccc(-c2ccccc2)cc1,–,·,-88
COC(=O)C[C@H]1CC[C@@H]2[C@@H](COc3ccc(NC(=O)c4cccs4)cc3C(=O)N2C)O1,–,–,–
C[C@@H]1CN([C@@H](C)CO)C(=O)c2cc(NC(=O)CCC(F)(F)F)ccc2O[C@@H](C)CCCCO[C@H]1CN(C)C(=O)Nc1cccc2ccccc12,–,–,-85
COc1ccc2c3c([nH]c2c1)[C@H](CO)N(Cc1ccc(Cl)cc1)CC31CCN(Cc2nccs2)CC1,–,·,-93
CC(C)c1cn(CC[C@@H]2CC[C@@H](NS(=O)(=O)c3ccccc3)[C@H](CO)O2)nn1,–,–,–
COc1ccc2c3c([nH]c2c1)[C@@H](CO)N(C(=O)C1CCCC1)CC31CCN(Cc2nccs2)CC1,–,·,–
COc1ccc(S(=O)(=O)N2CCCCN3[C@@H](CO)[C@@H](c4ccc(C5=CCCCC5)cc4)[C@@H]3C2)cc1,–,–,–
CC(C)NC(=O)N(C)C[C@@H]1Oc2cc(C#CC(C)(C)O)ccc2S(=O)(=O)N([C@@H](C)CO)C[C@H]1C,–,–,–
CO[C@@H]1CN(C)C(=O)c2cc(NS(=O)(=O)c3ccc(F)cc3)ccc2OC[C@H](C)NC[C@@H]1C,·,–,–
COc1ccc(NC(=O)Nc2cccc3c2O[C@H](CN(C)S(=O)(=O)c2cn(C)cn2)[C@H](C)CN([C@H](C)CO)C3=O)cc1,–,–,–
C[C@H](CO)N1C[C@H](C)[C@@H](CN(C)Cc2ccc(Oc3ccccc3)cc2)OCc2ccccc2-c2c(n(C)c3ccccc23)C1=O,–,·,-91
CC(C)CC#Cc1ccc2c(c1)O[C@@H](CN(C)Cc1ccc(F)cc1)[C@@H](C)CN([C@H](C)CO)S2(=O)=O,–,–,–
C[C@H]1CCCCO[C@@H](CN(C)CC2CCCCC2)[C@@H](C)CN([C@@H](C)CO)C(=O)c2cc(NC(=O)CCCN(C)C)ccc2O1,–,–,-89
Cc1ccc(S(=O)(=O)NCC[C@@H]2CC[C@H](NC(=O)NC(C)C)[C@H](CO)O2)cc1,–,–,–
CCCC#Cc1ccc2c(c1)O[C@@H](CN(C)Cc1ccccc1)[C@H](C)CN([C@H](C)CO)S2(=O)=O,·,·,–
O=C(Nc1ccc(Cl)cc1)N1[C@@H]2CNC[C@H]1C2c1ccc(-c2ccccc2)cc1 (stereo partly specified),–,·,–
COc1ccc(S(=O)(=O)N(C)C[C@@H]2OCCCC[C@@H](C)Oc3ccc(NC(=O)Cc4ccccc4)cc3C(=O)N([C@@H](C)CO)C[C@H]2C)cc1,–,–,–
C[C@H]1CN([C@@H](C)CO)C(=O)c2cc(C#CCc3ccccc3)cnc2O[C@H]1CN(C)Cc1cccc(F)c1,·,–,–
O=C(C[C@H]1CC[C@H]2[C@@H](COC[C@@H](O)CN2CCC(F)(F)F)O1)NCC1CCCCC1,–,–,–

# Source: PubChem (Broad Institute)
